Screening results: PubChem, National Center for Advancing Translational Sciences (NCATS)
HCV inhibitor – blocks hepatitis C virus; Huh7.5.1 HCVcc-Cre infection, luciferase reporter, 44 h; Potency, µM (titrated, usually from 41.8 µM), inactives show at the top dose activity change, negative = inhibition, usual class: inhibitors; 340,000 compounds, 3.4% hits; AID 651820
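After 44 h co-culture of compound, cells and HCVcc-Cre (~0.5 moi), substrate is added for 15 min at room temperature and luciferase measured over 15 sec. Cells were seeded at 1,000/well and pre-cultured 4 h.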
Sm TGR block – S. mansoni TGR enzyme inhibition; 360,000 compounds, 3% hits; AID 485364; Q962Y6; Potency, µM (highest dose often 114 µM), for the others: top-dose activity change, negative = inhibition, usual class: inhibitors; purified TGR, DTNB reduction, TNB absorbance 405 nm; note: nearly all actives have a fitted effect of over 60% in size
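TGR 20 nM + NADPH 100 uM (dispensed conc.), cpd preinc 15 min RT; start with NADPH (500 uM addition) then DTNB (15 mM addition). Kinetic TNB absorbance, 405 nm filter. Four-parameter Hill fit across titration.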
Lassa entry inh – inhibitors of Lassa virus binding or cell entry; Potency, µM (top dose mostly 37.9 µM), without a hit: top-dose activity change, negative = inhibition, hits mostly inhibitors; 300,000 compounds, 1.2% hits; Lassa virus pseudotype entry inhibition, cell reporter; AID 540256; calls by dose curve; tested in HEK293 cells; note: nearly all actives have a fitted effect of over 50% in size
RE007 growth inh – less growth of the S. pombe RE007 Vpr strain | S. pombe RE007 Vpr strain, BacTiter-Glo ATP luminescence, 24 h | Potency, µM (highest dose often 92.2 µM), without a hit: top-dose activity change, negative = less growth, usual class: inhibitors | 360,000 compounds, 0.21% hits | AID 651644; active = well fitted falling curve with a large enough effect; inconclusive = small, poorly fitted or top-dose-only effect; inactive = no such curve, though single readings can be large or run the other way; note: nearly all actives have a fitted effect of over 50% in size
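Fission yeast RE007 carrying one integrated HIV-1 vpr copy, seeded at OD 0.01 in PMG+AL medium with 23 nL pinned compound. Grown 24 h at 30 degrees; viability read by BacTiter-Glo luminescence after 5 min.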
FMDV antiviral – antivirals against foot and mouth disease virus. FMDV antiviral cell-based qHTS. Potency, µM (titrated, usually from 57.9 µM), inactives show top-dose activity change, negative = inhibition, hits mostly inhibitors. 410,000 compounds, 1.2% hits; calls by dose curve; tested in HEK293T cells; note: read-out not given here; nearly all actives have a fitted effect of over 45% in size
MARV entry inh – blocks Marburg virus binding to or entry into cells. Potency, µM (highest dose often 37.8 µM), for the others: at the top dose activity change, negative = inhibition, hits mostly inhibitors. AID 540276. Marburg virus pseudotyped entry inhibition, cell reporter. 300,000 compounds, 1.8% hits; calls by dose curve; tested in HEK293 cells
The depositor's hits bear a star; [ ] = dose if it differs, or a comment. Rows were chosen to be rich in hits. Some 7.2% of all compounds tested hit in one or more screens of this group. Unless noted, calls come from the whole dose curve; as a rule, active = well fitted curve in the direction sought with a large enough effect; inconclusive = small, poorly fitted or top-dose-only effect, or another doubt; inactive = no such curve, though single readings can be large; an effect the other way counts as inactive or inconclusive. % is set by controls: 0 for no effect and ±100 for the full control effect; potency is the fitted concentration of half-maximal effect.

Screening Cn1nnnc1SCC(=O)NCC(=O)c1ccccc1 returned HCV inhibitor -5%, Sm TGR block 20µM*, Lassa entry inh inconclusive, RE007 growth inh 5%, FMDV antiviral 13% and MARV entry inh 11%.
`Cc1ccc(NC(=O)Cn2c(=O)n(Cc3nc(C)no3)c(=O)c3cc4c(cc32)OCO4)c(Cl)c1` gave Sm TGR block 3%, Lassa entry inh 7%[46.1 µM] and FMDV antiviral -8%.
Screening CNC(=O)CN(c1ccc(Oc2ccccc2)cc1)S(=O)(=O)c1ccc(C)cc1 returned Sm TGR block -15%, Lassa entry inh 7.1µM*, RE007 growth inh inconclusive, FMDV antiviral -4% and MARV entry inh -15%.
CC1Cc2cc(-c3csc(NC(=O)Cc4cccs4)n3)ccc2N1S(C)(=O)=O (configuration not stated) was read as HCV inhibitor 6.3µM*, Sm TGR block 5%, Lassa entry inh inconclusive, RE007 growth inh -14%, FMDV antiviral 5.6µM* and MARV entry inh inconclusive.
For COc1cccc(CN2CCNC(=O)C2CC(=O)NC2CCCCC2)c1OC (configuration not stated) the results were HCV inhibitor 13%, Sm TGR block 45µM*, RE007 growth inh 10% and FMDV antiviral 16%.
Screening Cc1ccc(SCc2cc(=O)n3ccsc3n2)c(C)c1 returned HCV inhibitor -14% and Sm TGR block 1%.
`CCOc1ccccc1NC(=O)CSc1c2c(nc3ccc(Cl)cc13)CCCC2` gave Sm TGR block -8%, Lassa entry inh inconclusive, FMDV antiviral inconclusive and MARV entry inh -7%[46.1 µM].
Screening CCOC(=O)c1ccc(N2C(=O)c3n[nH]c(-c4cccs4)c3C2c2ccc(OC)cc2OC)cc1 (configuration not stated) returned Sm TGR block 11%, Lassa entry inh inconclusive, FMDV antiviral inconclusive and MARV entry inh inconclusive.
Cc1c(C(=O)Nc2ccccc2Br)oc2ccc(S(=O)(=O)N3CCCCCC3)cc12 was read as Sm TGR block 0%, Lassa entry inh 22%[46.1 µM] and FMDV antiviral 7%.
Screening O=C(NCC1CCCO1)/C(=C\c1cccc([N+](=O)[O-])c1)NC(=O)c1ccccc1 (configuration not stated) returned HCV inhibitor 5%, Sm TGR block -2%, Lassa entry inh 1%, RE007 growth inh 34%, FMDV antiviral -3% and MARV entry inh -9%[46.1 µM].
COc1cc([C@@H]2c3cc4c(cc3C(O[C@@H]3O[C@@H]5COC(c6cccs6)O[C@H]5[C@H](O)[C@H]3O)C3COC(=O)[C@@H]32)OCO4)cc(OC)c1O (some centres not stated) was read as FMDV antiviral -20%.
`Cc1nn(CCCC(=O)Nc2cc(Oc3ccccc3)cc([N+](=O)[O-])c2)c(C)c1[N+](=O)[O-]` gave HCV inhibitor inconclusive, Sm TGR block 1%, Lassa entry inh 4%, RE007 growth inh 0%, FMDV antiviral 0% and MARV entry inh inconclusive.
Screening C[C@]12c3[nH]c4ccc(Cl)cc4c3CCN1C(=O)[C@@H](CC(=O)NCCC1=CCCCC1)C[C@@H]2C(=O)N1CCOCC1 returned HCV inhibitor 11µM*, RE007 growth inh 9%, FMDV antiviral -19% and MARV entry inh 7%.
For O=C(N/N=C/c1ccccc1O)c1ccc2c(c1)OCO2 the results were HCV inhibitor 5.6µM*, Sm TGR block 33%, Lassa entry inh inconclusive, RE007 growth inh 2%, FMDV antiviral -14% and MARV entry inh 5µM*.
Screening COc1ccccc1CCC(=O)Nc1cccc(S(=O)(=O)N2CCCCCC2)c1 returned HCV inhibitor 10µM*, Sm TGR block 1%, Lassa entry inh -5%, RE007 growth inh 12%, FMDV antiviral 8% and MARV entry inh -12%.
Cc1ccccc1C(=O)N1CCN(c2ccc(NC(=O)c3cccc(OC(C)C)c3)cc2)CC1 was read as HCV inhibitor inconclusive, Sm TGR block 0%, Lassa entry inh -2%, RE007 growth inh 12%, FMDV antiviral 16µM* and MARV entry inh 11%.
`CN(C)c1ccc(C(c2nnnn2C(C)(C)C)N2CCc3ccccc3C2)cc1` (configuration not stated) gave Sm TGR block 11µM* and MARV entry inh 0%.
Screening O=C(NCC(c1cccs1)N1CCOCC1)c1ccc(Br)o1 (configuration not stated) returned HCV inhibitor -22%, Sm TGR block 25µM*, Lassa entry inh inconclusive, RE007 growth inh 12%, FMDV antiviral -5% and MARV entry inh inconclusive.
Cc1cccc(N2CCN(c3ncnc4c3nc3n4CCCCC3)CC2C)c1 (configuration not stated) was read as Sm TGR block 6%, Lassa entry inh inconclusive and FMDV antiviral 2.2µM*.
`CC(C)(c1ccccc1)c1ccc(OCC(O)CNC2CCN(Cc3ccccc3)CC2)cc1` (configuration not stated) gave HCV inhibitor 8.9µM*, Sm TGR block 9%, RE007 growth inh 69%, FMDV antiviral inconclusive and MARV entry inh inconclusive.
For O=C(NCCCN1CCN(CCCNC(=O)c2ccc(F)cc2)CC1)c1ccc(F)cc1 the results were HCV inhibitor inconclusive, Sm TGR block -4%, Lassa entry inh 9%, RE007 growth inh 6%, FMDV antiviral -17% and MARV entry inh -9%.
For O=C1/C(=C/c2ccc(C(=O)O)cc2)CCC/C1=C\c1ccc(C(=O)O)cc1 the results were HCV inhibitor 7%, Sm TGR block -15%, Lassa entry inh 5%, RE007 growth inh 10%, FMDV antiviral -8% and MARV entry inh -12%.
For CC(=O)N1CCC(N(Cc2ccco2)C(=O)Nc2ccc(Br)cc2F)CC1 the results were Sm TGR block 5%, Lassa entry inh -10%[46.1 µM] and FMDV antiviral -20%.
Screening CNC(=S)N1N=C(c2ccc(Br)cc2)CC1c1ccc(OC)cc1 (configuration not stated) returned HCV inhibitor 10µM*, Sm TGR block -7%, Lassa entry inh inconclusive, RE007 growth inh 9%, FMDV antiviral 0% and MARV entry inh inconclusive.
`COc1cc(=O)n2c(c1C(=O)N(C)Cc1nccs1)CCN(Cc1cccc(F)c1F)CC2` gave FMDV antiviral -1%.
`O=C(/C=C/c1ccco1)N(Cc1ccc(Cl)cc1)C1CCS(=O)(=O)C1` (configuration not stated) gave HCV inhibitor 1.1µM*, Sm TGR block 3.2µM*, Lassa entry inh -2%[46.1 µM], RE007 growth inh 17%, FMDV antiviral -3% and MARV entry inh -21%[46.1 µM].
Cc1ccc(Cl)cc1N1CCN(C(=O)CCC(=O)O)CC1 was read as HCV inhibitor 6%, Sm TGR block -16%, Lassa entry inh 6%, RE007 growth inh 4%, FMDV antiviral -6% and MARV entry inh 20%.
`Cc1ccc2c(c1)-c1c(c(C(=O)N3CCN(c4cc(C)ccc4C)CC3)nn1C)CS2` gave Sm TGR block 9%, Lassa entry inh 3%[46.1 µM] and FMDV antiviral -20%.
